Screening results from PubChem BioAssay.
Compounds with a hit are over-represented: about 1.8% of the library has one in this group of screens.
PHOSPHO1 inh – PHOSPHO1 (human) inhibition. recombinant PHOSPHO1, absorbance phosphatase assay. inhibition, % at 13.3 µM. actives 1.1% (n = 290,000). AID 1565; in the data active = inhibition above about 60%
Target sequence (Q8TCT1 whole entry, looked up): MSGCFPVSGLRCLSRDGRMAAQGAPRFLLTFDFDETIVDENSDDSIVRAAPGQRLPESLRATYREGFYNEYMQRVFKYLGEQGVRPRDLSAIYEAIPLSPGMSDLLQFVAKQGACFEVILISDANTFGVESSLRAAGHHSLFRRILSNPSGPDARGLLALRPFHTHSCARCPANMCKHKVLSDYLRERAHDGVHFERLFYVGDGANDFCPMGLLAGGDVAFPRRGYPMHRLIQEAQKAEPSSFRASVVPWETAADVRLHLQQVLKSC
pCIP destab – p/CIP protein destabilization; F442A p/CIP-EGFP cells, EGFP fluorescence, 16 h; Q05BA5; actives 0.01% (n = 290,000); AID 1984; decrease of EGFP signal, % at 10 µM;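 active = EGFP signal decrease of at least 30% at 10 µM or well 3 SD below plate mean, unless failing retest; inactive = the rest, including hits failing retest or dose response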
UBC9 SUMO inh – SUMOylation inhibition. P63279. HTRF SUMOylation assay, SAE1/SAE2 + UBC9, in vitro. inhibition, % at 35 µM. actives 0.36% (n = 290,000). AID 2006; in the data active = inhibition above about 50%, passing the limit was not always enough
Target sequence (P63279 whole entry, looked up): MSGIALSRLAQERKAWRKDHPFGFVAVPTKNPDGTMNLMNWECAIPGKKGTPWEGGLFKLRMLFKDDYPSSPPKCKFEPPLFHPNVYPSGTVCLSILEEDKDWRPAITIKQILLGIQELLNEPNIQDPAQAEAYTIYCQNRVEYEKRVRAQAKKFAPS
NadD inh – blocks S. aureus nicotinate mononucleotide adenylyltransferase. purified NadD enzyme, colorimetric absorbance read-out. inhibition, % at 20 µM. actives 0.78% (n = 360,000); in the data active = inhibition above about 26%
Starred values were filed as active, the others as inactive; · = no result given.

SMILES | PHOSPHO1 inh | pCIP destab | UBC9 SUMO inh | NadD inh
Cc1ccc(-c2[nH]c(-c3ccc(C(=O)O)cc3)nc2-c2ccccc2)cc1 | -12 | -12 | 58* | 14
Cc1cc2nc3c(=O)[nH]c(=S)[nH]c3nc2cc1NC(=O)C(F)(F)F | 36 | -70 | 60* | -5
CCOC(=O)[C@]12CCCC=C1N(Cc1cccc3ccccc13)C(=O)[C@H](CC(=O)NCc1ccc(OC)c(OC)c1)C2 | · | · | · | -4
COC(=O)c1ccc(COc2ccc(/C=N/Nc3cccc(C(=O)O)c3)cc2)cc1 | 68* | -9 | 20 | 3
FC(F)(F)c1ccccc1-n1c(-c2cnccn2)n[nH]c1=S | 74* | 5 | -4 | 5
CCOc1ccc(NC2=C(OC)C(=O)c3ccccc3C2=O)cc1 | -2 | -19 | 57* | -5
O=C(N/N=C/c1cn(-c2cccs2)nc1-c1ccccc1)c1ccccc1Br | -14 | -9 | -5 | 17
CCN(CC)S(=O)(=O)c1ccc(/C=C/C(=O)OCC(=O)Nc2cccnc2Cl)cc1 | · | · | · | -2
COc1ccc(/C=C2\CN(Cc3ccccc3)C/C(=C\c3ccc(OC)cc3OC)C2=O)c(OC)c1 | -5 | 8 | -11 | 29*
O=C(Cc1cc(=O)oc2cc(O)ccc12)NCC1CCC(C(=O)O)CC1 (centres undefined) | 0 | -3 | 55* | 3
COCc1nnc(NC(=O)c2cc(Cl)ccc2OC)s1 | 14 | -5 | 12 | 1
CCN(CC)C(=O)C(=O)Nc1cc(C(F)(F)F)ccc1Cl | 75* | 2 | 11 | -2
O=C(/C=C/c1ccc([N+](=O)[O-])cc1)c1ccco1 | 24 | -2 | -13 | 5
O=C(NN=C1CCN(Cc2ccccc2)CC1)c1cc2ccccc2cc1O | 0 | 8 | 87* | 42*
COc1cc(NC(=S)NC(=O)c2ccc(C)cc2C)ccc1NC(=O)c1cccs1 | 62* | -15 | 15 | 4
O=C(N/N=C/c1ccc(O)c(O)c1O)/C(=C/c1ccc([N+](=O)[O-])cc1)NC(=O)c1ccccc1 | 12 | 4 | 49 | 44*
CCOC(=O)c1c(C)[nH]c(C)c1C(=O)CSc1nc2ccccc2c(=O)n1-c1ccc(CC)cc1 | -5 | -2 | 0 | 5
CCCCn1c(=O)[nH]c2nc3cc(N)ccc3nc2c1=O | 4 | -41 | 98* | 5
Cc1nc2c(C(=O)NCCC3=CCCCC3)c[nH]n2c(=O)c1Cl | 82* | -6 | 26 | 20
O=C(OCC(=O)N1CCCCC1)c1cccs1 | · | · | · | -3
CCOC(=O)COc1nc2c(c(-c3ccco3)c1C#N)CCc1ccccc1-2 | 33 | 1 | 0 | -4
O=[N+]([O-])c1ccc(Sc2cccc3cccnc23)c([N+](=O)[O-])c1 | 87* | -7 | -34 | 3
Cc1cc2oc(=O)cc(CN3CCCc4ccccc43)c2cc1C | 74* | -10 | 4 | 18
Cc1ccc(C2/C(=C(/O)c3cnn(-c4ccccc4)c3C)C(=O)C(=O)N2CCN2CCOCC2)o1 (centres undefined) | 30 | -8 | -10 | 1
COc1cccc(CN(C)C(=O)c2cc(COc3ccc4ncccc4c3)on2)c1 | 61* | 1 | 3 | -4
SMILES | PHOSPHO1 inh | pCIP destab | UBC9 SUMO inh | NadD inh
Cc1ccccc1Nc1nc(CSc2nnc(-c3ccoc3C)n2C)cs1 | 69* | -9 | 14 | 24
Cc1ccccc1NC(=O)Cc1nnc(SCC(=O)c2ccc(Br)cc2)n1C | 29 | -5 | -11 | 1
Cc1nc(N2CCN(C)CC2)c2cc(-c3ccccc3)sc2n1 | 2 | -17 | -9 | -2
OCCNc1nc(-c2ccccc2)c2cc(Br)ccc2n1 | 24 | -7 | 10 | -2
O=c1nccc(Nc2ccccc2)[nH]1 | 34 | 4 | 5 | -5
Cc1ccc(CN2C(=O)C(F)(F)Oc3ccccc32)cc1 | · | · | · | -7
CCOc1ccc(S(=O)(=O)Nc2ccc(C(=O)N/N=C(\C)c3ccc(-n4ccnc4)cc3)cc2)cc1 | 13 | -14 | 3 | 42*
Oc1ccc(Br)cc1-c1nc2cnccn2c1NC1CCCC1 | -15 | -4 | 28 | 10
Cc1ccccc1CN(C)CC(=O)Nc1cccc(S(=O)(=O)N(C)c2ccccc2)c1 | 62* | -3 | -22 | -10
Cc1ccc(NC(=O)CSc2nccn2Cc2ccccc2)cc1C | 86* | -8 | 7 | -1
O=C(CNC(=O)c1ccccc1)NCC(=O)OCc1ccccc1Cl | 60* | -12 | -12 | -2
Cc1cccc(-n2nnnc2SCC(=O)c2cc(C)n(Cc3ccco3)c2C)c1 | 76* | -2 | 29 | 5
Cc1nnc(C)c2c(C)n(-c3ccccc3N)c(C)c12 | 1 | -7 | 15 | 7
CCn1c(N2CCN(CC(=O)c3c[nH]c4ccccc34)CC2)nc2c1c(=O)[nH]c(=O)n2C | 74* | 2 | -1 | 7
COc1cc(/C=N/N=C(/N)c2nonc2N)cc(Br)c1OCc1cccc(C)c1 | -1 | -6 | -7 | 4
COc1ccc2c(c1)c(CC(=O)NCc1cc([N+](=O)[O-])ccc1O)c(C)n2C(=O)c1ccc(Cl)cc1 | 33 | -20 | 24 | 33*
NNC(=O)c1nc(-c2ccccc2)cc(-c2ccccc2)n1 | -3 | -16 | 14 | 4
COc1ccc(CCNC(=O)COc2ccc(S(=O)(=O)NC3CCCCC3)cc2Cl)cc1 | 63* | -3 | 10 | -7
COC(=O)c1ccc(N2CCN(C)CC2)c(NC(=O)c2sc3ccccc3c2Cl)c1 | · | · | · | 6
O=c1/c(=C/c2ccccn2)sc2nc3ccccc3n12 | 45 | -40 | 14 | -3
CCCCC(=O)NNC(=S)NC(=O)c1cccc([N+](=O)[O-])c1 | 94* | -17 | 24 | 3
COC(=O)c1cc2occc2n1Cc1c(F)cccc1Cl | 38 | -23 | 11 | ·
C[C@@H]1CN([C@H](C)CO)C(=O)CCCn2nncc2CO[C@H]1CN(C)C | · | · | · | 11
c1ccc(OCCNc2nc(NCC3CC3)nc3ccsc23)cc1 | · | · | · | 5
CCOC(=O)C1=C(Cc2ccc(C)cc2)C(=O)c2ccccc2C1=O | 44 | -50 | 1 | ·
SMILES | PHOSPHO1 inh | pCIP destab | UBC9 SUMO inh | NadD inh
CCOC(=O)C1(N(CC)CC)Sc2cc(C)ccc2NC1=O (centres undefined) | 41 | -20 | 2 | 0
Cc1ccccc1-c1cc(C(=O)Nc2sc(C)c(C)c2C(N)=O)c2ccccc2n1 | 56 | -10 | 15 | 20
Cn1nccc1NC(=O)Nc1cccc(Cl)c1 | 27 | 3 | 59* | -2
Oc1sc(C=Nc2ccccc2)c2ccccc12 | 65* | -97 | 9 | -2
Cc1ccc(CNC(=O)c2ccc(N3CCC4(CC3)CC(c3ccccc3)=NO4)c(NC(=O)c3ccccc3)c2)cc1 | · | · | · | 20
O=[N+]([O-])c1c(NCCCO)cc(SCc2ccco2)c2nonc12 | -5 | 4 | 90* | 1
CCOC(=O)/C(C#N)=C/c1cccc([N+](=O)[O-])c1 | 64* | 2 | 19 | 1
CC(Sc1nc2ccc(Br)cc2[nH]1)C(=O)O (centres undefined) | 23 | 5 | 13 | -2
